This is an account of results in PubChem BioAssay.

A short description of test [1]: compounds binding Alexa647 anti-His antibody – biochemical, small-molecule microarray, 635 nm fluorescence, artefact control for SMM control protein annotation, primary screen (AID 1128).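 Further: score merges feature fluorescence with signal-to-noise for each printed compound spot.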 To be noted: higher = more signal.
The subject of test [2] is Human papillomavirus type 1a E7 protein (residues 1-88). Kind of test: HPV1a E7 small-molecule binders, primary screen, biochemical, small-molecule microarray, residues 1-88, 635 nm (AID 1129). The following applies: small-molecule microarray binding, fluorescence 635 nm; higher = more signal.
The target in test [3] is Focal adhesion kinase 1 (Homo sapiens) (UniProt Q05397). Kind of test: PTK2 protein binding on printed compound slides – biochemical, small-molecule microarray, 635/667 nm fluorescence, BSA, DTT, primary screen (AID 1130).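 Further: composite of spot emission at 667 nm and signal to noise over triplicate slides.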 The following applies: 635 nm fluorescence, higher = more signal.
Test [4] has as its system Fibrinogen (Alexa647-labelled). Kind of test: Alexa647-fibrinogen binding to printed small molecules – biochemical, small-molecule microarray, 635/667 nm fluorescence, artefact control for SMM control-protein annotation, profiling panel (AID 1131).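 Further: z-score merges 667 nm fluorescence with per-spot signal-to-noise over triplicate slides.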 To be noted: fibrinogen-A647 binding fluorescence, higher = more signal.
Test [5] addresses Follistatin (Homo sapiens) (UniProt P19883). Kind of test: FST protein binding to printed compounds – biochemical, small-molecule microarray, 635/667 nm fluorescence, primary screen (AID 1132). The following applies: 635 nm fluorescence, higher = more signal.
Test [6] addresses Fibroblast growth factor 2 (Homo sapiens) (UniProt P09038). Kind of test: basic fibroblast growth factor binding to printed compounds – biochemical, small-molecule microarray, 635/667 nm fluorescence, primary screen (AID 1133). To be noted: FGF2, fluorescence 635/667, higher = more signal.
A short description of test [7]: JC-1 mitochondrial potential readout, lung cancer cells – cell-based, A549, JC-1 fluorescence, basal, 24 h, 100 nL, profiling panel (AID 1138).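 Further: A549 lung adenocarcinoma cells under basal conditions with no added stimulus; test concentration not given here.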 The following applies: higher = more signal.
In a further test the test system is Lefty1. Kind of test: Lefty1 protein binding to printed compounds – biochemical, small-molecule microarray, 635/667 nm fluorescence, primary screen (AID 1139). The following applies: fluorescence 635/667, higher = more signal.
For test [8], the system named is wheat germ agglutinin (Triticum aestivum), Alexa647-labelled. Kind of test: Alexa647-WGA lectin binding to printed small molecules – biochemical, small-molecule microarray, 635/667 nm fluorescence, artefact control for SMM control-protein annotation, profiling panel (AID 1140).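 Further: score merges 667 nm feature emission with signal to noise over triplicate slides.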 To be noted: WGA-A647 binding, 635 nm fluorescence, higher = more signal.
Test [9] concerns the target Luciferin 4-monooxygenase (Photinus pyralis) (UniProt P08659). Kind of test: inhibition of purified Photinus pyralis luciferase – biochemical, luminescence, purified enzyme, 2006 set, primary screen (AID 1141).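 Further: cell-free assay with purified firefly luciferase at 100 ng per well in PBS; test concentration not given here.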 The following applies: purified firefly luciferase, SteadyGlo luminescence, 30 min; higher = more signal, called active from +8 up or from −8 down.

SMILES strings stand for the structures. Active and inactive are the calls of the source.

Sequence of Focal adhesion kinase 1 (Homo sapiens) (Q05397 whole entry, looked up): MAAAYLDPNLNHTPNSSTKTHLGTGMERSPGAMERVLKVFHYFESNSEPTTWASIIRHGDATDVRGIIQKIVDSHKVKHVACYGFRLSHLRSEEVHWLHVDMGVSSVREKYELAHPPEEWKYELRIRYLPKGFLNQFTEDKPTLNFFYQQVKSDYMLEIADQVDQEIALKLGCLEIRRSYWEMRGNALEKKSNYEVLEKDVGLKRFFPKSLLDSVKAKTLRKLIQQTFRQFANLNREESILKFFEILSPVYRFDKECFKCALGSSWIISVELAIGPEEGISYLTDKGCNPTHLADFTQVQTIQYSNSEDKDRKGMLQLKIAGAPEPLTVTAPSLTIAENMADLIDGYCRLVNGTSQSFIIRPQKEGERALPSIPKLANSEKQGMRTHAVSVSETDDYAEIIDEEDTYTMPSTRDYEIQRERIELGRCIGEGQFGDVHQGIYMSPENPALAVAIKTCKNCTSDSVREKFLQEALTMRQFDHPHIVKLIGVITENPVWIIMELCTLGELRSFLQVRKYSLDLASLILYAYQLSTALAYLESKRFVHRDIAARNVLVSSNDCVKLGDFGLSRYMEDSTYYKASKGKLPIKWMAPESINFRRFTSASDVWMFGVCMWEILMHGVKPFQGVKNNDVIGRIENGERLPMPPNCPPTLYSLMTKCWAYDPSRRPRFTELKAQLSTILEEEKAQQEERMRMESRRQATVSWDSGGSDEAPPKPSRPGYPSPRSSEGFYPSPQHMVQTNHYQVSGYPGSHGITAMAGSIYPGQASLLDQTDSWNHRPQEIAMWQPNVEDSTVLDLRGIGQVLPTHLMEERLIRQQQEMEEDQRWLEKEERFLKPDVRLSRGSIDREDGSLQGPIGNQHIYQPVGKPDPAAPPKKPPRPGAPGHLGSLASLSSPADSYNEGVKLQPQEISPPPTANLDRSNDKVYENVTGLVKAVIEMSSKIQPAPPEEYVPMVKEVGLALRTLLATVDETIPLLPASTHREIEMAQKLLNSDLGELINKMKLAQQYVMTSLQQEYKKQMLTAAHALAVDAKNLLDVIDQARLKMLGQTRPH
Sequence of Fibroblast growth factor 2 (Homo sapiens) (P09038 whole entry, looked up): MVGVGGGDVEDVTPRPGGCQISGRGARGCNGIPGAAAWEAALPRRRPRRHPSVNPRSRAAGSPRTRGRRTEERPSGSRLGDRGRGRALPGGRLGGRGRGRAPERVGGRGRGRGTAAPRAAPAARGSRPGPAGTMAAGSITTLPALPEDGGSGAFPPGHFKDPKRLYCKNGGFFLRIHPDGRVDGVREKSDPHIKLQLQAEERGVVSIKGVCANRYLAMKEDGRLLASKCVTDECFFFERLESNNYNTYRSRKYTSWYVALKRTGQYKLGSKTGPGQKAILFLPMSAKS
Sequence of Follistatin (Homo sapiens) (P19883 whole entry, looked up): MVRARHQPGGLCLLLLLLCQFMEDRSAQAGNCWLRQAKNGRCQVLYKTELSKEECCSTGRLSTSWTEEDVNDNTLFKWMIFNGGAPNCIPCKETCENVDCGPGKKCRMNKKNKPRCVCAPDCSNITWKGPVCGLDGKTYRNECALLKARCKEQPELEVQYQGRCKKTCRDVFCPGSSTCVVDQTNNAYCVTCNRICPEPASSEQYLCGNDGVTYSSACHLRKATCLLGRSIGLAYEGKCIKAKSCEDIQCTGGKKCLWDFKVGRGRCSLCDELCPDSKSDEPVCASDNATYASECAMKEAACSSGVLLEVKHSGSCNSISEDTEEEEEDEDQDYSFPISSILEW
Sequence of Luciferin 4-monooxygenase (Photinus pyralis) (P08659 whole entry, looked up): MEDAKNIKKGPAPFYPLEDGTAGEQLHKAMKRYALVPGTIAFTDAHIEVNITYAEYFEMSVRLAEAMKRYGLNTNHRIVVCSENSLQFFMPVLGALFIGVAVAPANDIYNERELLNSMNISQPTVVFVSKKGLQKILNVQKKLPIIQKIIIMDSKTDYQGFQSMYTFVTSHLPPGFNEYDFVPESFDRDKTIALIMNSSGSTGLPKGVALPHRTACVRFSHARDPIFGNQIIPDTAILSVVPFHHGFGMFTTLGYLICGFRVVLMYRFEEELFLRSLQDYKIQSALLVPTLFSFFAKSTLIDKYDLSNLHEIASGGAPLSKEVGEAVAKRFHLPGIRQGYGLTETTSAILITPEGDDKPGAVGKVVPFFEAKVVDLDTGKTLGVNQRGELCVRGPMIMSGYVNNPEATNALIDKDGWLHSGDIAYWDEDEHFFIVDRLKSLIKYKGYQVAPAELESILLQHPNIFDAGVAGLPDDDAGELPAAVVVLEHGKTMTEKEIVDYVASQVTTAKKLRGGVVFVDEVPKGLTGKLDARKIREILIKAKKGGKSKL

On to `CCN1C(=O)[C@H]2[C@H]3[C@H](O)[C@H](O)CC(=NO[C@@H](C)c4cn([C@H](CO)Cc5ccccc5)nn4)[C@@H]3CC[C@H]2C1=O`, for which the composite z-score in [1] was 3.32; in [2], 1.11; in test [3] it was -0.0643; in test [4] it was 0.752; in test [5], 0.579; in [6], 0.894. The values for the composite z-score (in the test with Lefty1; in test [8]) were 0.926 and 1.05, respectively. The z-score was -0.719 in [7] and 0.465 (inactive) in [9].

For the molecule `CO[C@H]1COC(=O)[C@H](C)NC(=O)CC=C[C@@H](C)[C@H](OC)COC(=O)[C@@H](OCc2ccccc2)C=C[C@@H]1C`, the composite z-score in [1] is -0.435; in test [2], -0.611; in test [3] it was -0.329; in test [4] it was 0.029; in test [5], 1.21; in test [6] it was 0.618. Also, the composite z-score in the test with Lefty1 was 0.529; in test [8] it was -1.25. In addition, the z-score is 0.805 in [7] and -0.231 (inactive) in test [9].

On to `COc1ccc(O[C@H]2C=C[C@@H](c3ccccc3)O[C@@H]2CON=C(C)C)cc1`, for which the composite z-score in [1] is -0.732; in test [2] it was -1.11; in [3], 0.433; in [4], 0.152; in test [5], 0.234; in test [6], -0.287. Also, the composite z-score is -0.0027 with Lefty1 and 0.938 in [8]. Besides, the z-score in test [7] was -0.541; in test [9] it was 0.409 (inactive).

On to `CCOC(=O)[C@H](Cc1ccccc1)NC(=O)CCC1CC(OC(=O)NCc2cccc3ccccc23)CC2(CCCC(COC(=O)NCc3cccc(C(F)(F)F)c3)O2)O1` (stereo not given in full), for which the composite z-score in [1] was 0.419; in test [2], 0.565; in [3], 0.219; in [4] it was 0.193; in test [5], -0.0637; in test [6], 0.0858. For the same molecule, the composite z-score in the test with Lefty1 turned out to be 0.0217; in [8] it was 0.0961. Further, the z-score in test [7] was 1.94; in [9], -0.114 (inactive).

As to `CC(C)CON=C1[C@H]2CCn3c(=O)n(Cc4cc5c(cc4Cl)OCO5)c(=O)n3[C@H]2[C@H](O)[C@@H]2O[C@H]12`, the composite z-score was 0.158 in test [1]; 0.489 in [2]; 0.217 in [3]; 0.172 in test [4]; 0.768 in [5]; 0.42 in test [6]. Also, the composite z-score in the test with Lefty1 is 0.452; in [8], -0.121. The z-score is -0.937 in test [7] and 0.748 (inactive) in test [9].

As to `CCOC(=O)[C@H](Cc1ccccc1)NC(=O)CCC1CC(OC(=O)NCc2cccc3ccccc23)CC2(CCCC(COC(=O)NCC(c3ccccc3)c3ccccc3)O2)O1` (stereo not given in full), the composite z-score is 1.06 in [1]; 0.455 in test [2]; 0.384 in test [3]; 0.853 in test [4]; 0.411 in [5]; 0.39 in test [6]. Also, the composite z-score in the test on Lefty1 is 0.589; in test [8], -0.0722. Besides, the z-score in [7] was -0.243; in test [9] it was 0.611 (inactive).

In the case of `COc1ccc(C#C[C@@H]2C=C[C@H](OC(C)=O)[C@@H](COC(C)=O)O2)cc1`, the composite z-score worked out at 1.01 in test [1]; 0.282 in [2]; 0.0919 in [3]; 0.0177 in [4]; 0.567 in test [5]; 0.183 in test [6]. The composite z-score with Lefty1 came to 0.649; in [8] it was 0.217. The figures for the z-score in test [7] and in test [9] were 0.0859 and -1.06 (inactive), respectively.

As to `CCc1cc2c(nc1CC)CCN(CCC(C)=NO[C@H](C)c1cn([C@@H]3COC[C@H]3O)nn1)C2`, the composite z-score in test [1] is -0.0963; in test [2], -0.139; in [3], -0.162; in test [4] it was 0.522; in test [5], 0.523; in test [6], 0.305. The results for the composite z-score (in the test on Lefty1; in test [8]) were 0.204 and 0.199, respectively. Moreover, the z-score in [7] was 0.537; in test [9], 0.221 (inactive).

Consider `C[C@H]1Cc2c(COc3ccccc3)nc3c(c2CO1)CN(CCOc1ccccc1)CC3`, for which the composite z-score in test [1] amounted to 1.07; in test [2], 0.804; in test [3], 0.673; in [4], 0.702; in test [5], 1.18; in test [6] it was 0.537. Further, the results for the composite z-score (in the test with Lefty1; in test [8]) were 1.13 and 0.346, respectively. For the same molecule, the z-score in [7] was 4.09; in test [9], -1.19 (inactive).

`CC(CCN1CCc2nc(-c3ccccc3)c(-c3ccccc3)cc2C1)=NOC[C@@H](O)[C@H]1O[C@@H]2OC(C)(C)O[C@@H]2[C@H]1O`: the composite z-score in test [1] stood at 0.107; in test [2], 0.94; in test [3], 0.182; in test [4] it was 0.925; in test [5], 0.521; in [6], 0.409. Also, the figures for the composite z-score (in the test with Lefty1; in test [8]) were 1.07 and 0.393, respectively. For the same molecule, the z-score in test [7] was 2.07; in [9], -0.116 (inactive).

With `CC[C@@H](c1ccccc1)n1c(=O)n2n(c1=O)[C@H]1[C@H](O)[C@@H]3O[C@@H]3C(=O)[C@H]1CC2`, the composite z-score in test [1] was -0.276; in test [2] it was 0.0346; in test [3], 0.0786; in [4], -0.0351; in test [5], 0.295; in [6], 0.319. Further, the values for the composite z-score (in the test on Lefty1; in [8]) were 0.387 and 0.13, respectively. In addition, the z-score in test [7] was 0.276; in test [9] it was -1.23 (inactive).

Consider `COC(=O)[C@@H]1CC[C@H](C)[C@@H](c2ccc(C)cc2)N1C(=O)c1ccc(C=NOC[C@@H](C)[C@H](OCc2ccccc2)C(C)C)cc1`, for which the composite z-score in test [1] worked out at 0.336; in test [2], 0.673; in test [3], 0.936; in test [4], 0.857; in [5], 0.915; in test [6], 0.698. Further, the composite z-score in the test with Lefty1 is 0.799; in test [8], 0.37. Further, the z-score in test [7] is 1.26; in test [9], -1.46 (inactive).

`Cc1ccc(S(=O)(=O)n2c3ccccc3c3nnc(C(=O)c4ccccc4)nc32)cc1`: the composite z-score in [1] is -0.252; in test [2], -0.0414; in [3], -0.0158; in [4], -1.08; in test [5] it was 0.583; in test [6] it was 0.978. In addition, the composite z-score in the test on Lefty1 is 0.0671; in [8], -0.218. The z-score in [7] is -1.99; in test [9] it was -4.76 (inactive).

Turning to `CCOC(=O)CCN1C(=O)[C@H]2[C@H]3[C@H](O)[C@H](O)CC(=NOCc4ccccc4)[C@H]3CC[C@H]2C1=O`, the composite z-score was 0.0669 in test [1]; -0.469 in test [2]; -0.017 in [3]; 0.658 in [4]; -0.851 in test [5]; -0.772 in [6]. The composite z-score with Lefty1 was -0.579; in [8], 0.343. The z-score was 0.229 in test [7] and 0.563 (inactive) in [9].

For the molecule `COc1cccc([C@@H]2Oc3ccc(OC)cc3C(=O)[C@H]2O)c1`, the composite z-score in test [1] is 0.575; in test [2], 0.193; in test [3], 0.0207; in test [4] it was 0.823; in test [5], 0.536; in test [6], 0.449. The figures for the composite z-score (in the test with Lefty1; in [8]) were 0.678 and -0.173, respectively. Moreover, the z-score was -1.54 in [7] and -1.6 (inactive) in test [9].

As for `CO[C@H]1COC(=O)CCC[C@@H](C)[C@H](OC)COC(=O)[C@@H]2CCCN2C(=O)CC=C[C@@H]1C`, the composite z-score is -0.278 in test [1]; -0.779 in test [2]; -0.682 in test [3]; -0.759 in test [4]; 1.33 in test [5]; 1.18 in test [6]. Also, the composite z-score in the test on Lefty1 is 1.44; in test [8], -0.207. Besides, the z-score in test [7] was -0.738; in test [9] it was 1.19 (inactive).

As for `O=C1CCCC=C1C(O)CCCCBr` (stereo not given), the composite z-score in test [1] is 3.06; in [2], 0.466; in [3] it was -0.0308; in test [4] it was 0.798; in [5] it was 1.01; in test [6] it was 0.306. In addition, the composite z-score was found to be 0.564 with Lefty1 and 1.28 in test [8]. The z-score is 1.04 in test [7] and -1.97 (inactive) in test [9].
